How the values were obtained:
Assay type in all cases: functional
Plasmodium falciparum [1] = test: GSK_TCMDC: Inhibition of Plasmodium falciparum 3D7 in whole red blood cells, using parasite LDH activity as an index of growth. Test compounds present at 2uM
Plasmodium falciparum [2] = test: GSK_TCMDC: Inhibition of Plasmodium falciparum Dd2 in whole red blood cells, using parasite LDH activity as an index of growth. Test compounds present at 2uM
HepG2 = test: GSK_TCMDC: Percent inhibition of human HepG2 cell line. Test compounds present at 10uM.

Compound | Inhibition (Plasmodium falciparum [1]) | Inhibition (Plasmodium falciparum [2]) | Inhibition (HepG2)
Cl.N#CC1(CCCNCCc2ccc(O)cc2)CCCc2c(O)cccc21 (stereo not given) | 95% | 3% | 0%
CC(C)C1=C[C@H]2C[C@]3(C4OCCO4)[C@@H]4CC[C@@H](C)[C@H]4C[C@@]2(COCc2cccc(C#N)c2)[C@]13C(=O)OC(c1ccccc1)c1ccccc1 | 88% | 92% | 0%
COc1ccc2nccc(N/N=C/c3ccccc3[N+](=O)[O-])c2c1 | 100% | 100% | 67%
COc1cc(C)nc2ccc(NC(=O)Nc3ccc4nc(C)cc(OC)c4c3)cc12 | 100% | 83% | 79%
O=C(/C=C/c1ccc(Cl)c(Cl)c1)NC1CCC(CN2CCC(c3nc4cccnc4[nH]3)CC2)CC1 (stereo not given) | 100% | 2% | 7%
Nc1nccc2ccc(-c3cccc4ncccc34)cc12.O=C(O)C(F)(F)F | 98% | 94% | 40%
COC(=O)C(NC(=O)c1ccc(-c2ccc(-c3nc4ccccc4[nH]3)s2)cc1)c1ccc(O)cc1 (stereo not given) | 83% | 49% | 99%
NC(=O)COc1c(C2CCN(CCCCNC(=O)c3ccc(-c4ccc(Cl)cc4)c(O)c3)CC2)ccc2c1CCCC2 | 100% | 72% | 97%
O=C(Nc1ccc(Cl)cn1)c1sc2ccccc2c1O | 99% | 18% | 2%
Oc1ccccc1CNC1CCCCC1NCc1ccccc1O (stereo not given) | 96% | 66% | 53%
O=C(/C=C/c1ccc(Cl)c(Cl)c1)NCCCCCN1CCC(CCNC(=O)/C=C/c2cc(C(F)(F)F)ccc2F)CC1 | 98% | 46% | 25%
CCN(CC)CCCC(C)Nc1c2ccccc2nc2c1ccc1ccccc12.Cl (stereo not given) | 96% | 34% | 18%
COc1ccc2c(c1)S(=O)(=O)N=C(N1CCCC1c1ccc(Cl)c(Cl)c1)N2C.O=C(O)C(F)(F)F (stereo not given) | 89% | 19% | 0%
CCCCCCc1cc2cc(-c3csc(C=Cc4ccccc4)n3)c(=O)oc2cc1O | 96% | 75% | 17%
O=c1cc(NCCCNCc2cccc(OC(F)(F)C(F)F)c2)[nH]c2ccccc12 | 81% | 7% | 6%
COc1cc(NC(=O)C(c2ccc(Cl)cc2)C(C)C)cc(OC)c1 (stereo not given) | 99% | 98% | 5%
Cc1cc(C(=O)NC2CCN(CC3(c4ccccc4)CCCCC3)CC2)on1 | 97% | 95% | 0%
O=C(Nc1ccc(Cl)cc1)c1ccc(CN2CCCN(Cc3cccc(O)c3)CC2)cc1.O=C(O)C(F)(F)F | 100% | 69% | 52%

Compound | Inhibition (Plasmodium falciparum [1]) | Inhibition (Plasmodium falciparum [2]) | Inhibition (HepG2)
CON=C1CCC(Cn2ccnc2)(c2ccc(Cl)cc2Cl)CC1 (stereo not given) | 100% | 56% | 7%
COc1ccccc1-c1cccc(-c2cccc(NC(=O)c3ccc([N+](=O)[O-])o3)c2)n1 | 97% | 59% | 78%
CCc1cn2c3c(cc(C(=O)N[C@@H](Cc4ccccc4)[C@H](O)CNCc4ccccc4C)cc13)N(C)S(=O)(=O)CC2.O=CO | 98% | 98% | 3%
CCC(C)NC(=O)Nc1ccc(-c2cccc(-c3nc4cc(C(F)(F)F)ccc4[nH]3)c2)cc1 (stereo not given) | 97% | 0% | 45%
CO/C(=C\C=C\c1cc2cc(Cl)c(Cl)cc2[nH]1)C(=O)NCCCN1CCN(c2ccncc2)CC1 | 98% | 96% | 12%
CC(CN(C)C)C(=O)Nc1ccc(-c2cccc(-c3nc4cc(C(F)(F)F)ccc4[nH]3)c2)cc1 (stereo not given) | 100% | 85% | 30%
COc1ccc(NC(=O)NC2CCN(CCCOc3ccnc4cc(Cl)ccc34)C2)cc1OC (stereo not given) | 90% | 16% | 6%
Br.CCC(CCON1C(N)=NC(N)=NC1(C)C)c1ccc(Cl)cc1 (stereo not given) | 94% | 95% | 66%
CCCC(C)Nc1nc(C)cc(NCCC(=O)Nc2ccccc2)n1.O=C(O)C(F)(F)F (stereo not given) | 96% | 11% | 12%
O=c1c(NCCCN(Cc2ccc(F)cc2)c2ccccn2)c(NCc2cccnc2)c1=O | 100% | 92% | 0%
COc1cccc(Nc2nccc(NCC(O)c3ccc(C(F)(F)F)cc3)n2)c1 (stereo not given) | 99% | 28% | 14%
O=C(/C=C/c1ccc(Cl)cc1)NCCCCCN1CCC(C(=O)Nc2ccc(Cl)c(Cl)c2)CC1 | 100% | 0% | 47%
Nc1nc2c(cnn2CCCCCCCP(=O)(O)O)c(=O)[nH]1 | 94% | 91% | 0%
O=C(/C=C/c1ccccc1Cl)Nc1ccc(Br)c(OCCN2CCC(O)(c3ccccc3)CC2)c1.O=C(O)C(=O)O | 100% | 85% | 39%
S=C(NCCCCCN1CCC(c2c[nH]c3ccccc23)CC1)Nc1cc(Cl)cc(Cl)c1 | 100% | 35% | 25%
Nc1ncc(-c2ccccc2)cc1-c1cccc2ncccc12.O=C(O)C(F)(F)F | 97% | 99% | 82%
CC1=C(C(=O)Nc2ccccc2)C(c2ccc([N+](=O)[O-])cc2)n2ncc(C(=O)Nc3ccccc3)c2N1 (stereo not given) | 86% | 68% | 9%
